Compounds without any hit were thinned out: in the full panel of roughly 83,000, 20% have a hit.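 Results are percent growth after 48 hours of single-concentration exposure. 100 means growth as in untreated cells, lower positive values show inhibition; negative values down to -100 show cell death.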 Values without a mark were called inactive. Activity calls are given as the source filed them. The calls were made as follows: active = growth percent below 10; inactive = the rest.

Among the test systems are K-562 leukemia; MALME-3M melanoma; MDA-MB-231 breast; RXF 393 renal; SF-268 CNS; SF-295 CNS; SF-539 CNS; M14 melanoma; HCT-15 colon; HT29 colon; SNB-75 CNS; SNB-19 CNS; U251 CNS; PC-3 prostate; SK-MEL-5 melanoma; UACC-62 melanoma; LOX IMVI melanoma; SK-MEL-28 melanoma; SK-MEL-2 melanoma; UACC-257 melanoma.
Common to all, as to assay: NCI-60 one-dose screen, 48 h (100 = growth as untreated, 0 = no growth, -100 = all killed)
Details in all cases: 10 µM

`CC(C)=CCc1cc(O)cc2c1OC(C=C(C)C)C1=C2C(=O)C2=C(NCCS2(=O)=O)C1=O` (centres undefined): the growth was 2.31% (active) with K-562 leukemia; -92.9% (active) with MALME-3M melanoma; -8.67% (active) in the test on MDA-MB-231 breast; -2.85% (active) in the test with RXF 393 renal; -1.83% (active) in the test on SF-268 CNS; 45.9% with SF-295 CNS. Also, the growth is -50.5% (active) with SF-539 CNS; -87.2% (active) in the test on M14 melanoma; 28.4% in the test with HCT-15 colon; -14.9% (active) with HT29 colon; 18.5% with SNB-75 CNS; -44.5% (active) with SNB-19 CNS. In addition, the growth in the test on U251 CNS is -85% (active); in the test with PC-3 prostate it was 10%; with SK-MEL-5 melanoma it was -96.7% (active); in the test with UACC-62 melanoma it was -18.9% (active); in the test with LOX IMVI melanoma, -56.2% (active); in the test on SK-MEL-28 melanoma, -33.4% (active). In addition, the growth in the test on SK-MEL-2 melanoma was -28.9% (active).

For the compound `Cc1ccc(Nc2cc(C)nc(NCCCNc3ccnc4cc(Cl)ccc34)n2)cc1`, the growth is -55% (active) in the test on K-562 leukemia; -80.5% (active) in the test on MALME-3M melanoma; -92.4% (active) in the test with MDA-MB-231 breast; -92.1% (active) in the test on RXF 393 renal; -85% (active) in the test on SF-268 CNS; -85.6% (active) in the test with SF-295 CNS. Besides, the growth in the test with SF-539 CNS is -96.9% (active); with M14 melanoma it was -86% (active); in the test with HCT-15 colon it was -71.7% (active); in the test with HT29 colon, -87.2% (active); with SNB-75 CNS, -98.5% (active); in the test with SNB-19 CNS it was -24.9% (active). In addition, the growth with PC-3 prostate is -38.4% (active); in the test on SK-MEL-5 melanoma, -100% (active); in the test on UACC-62 melanoma, -92.9% (active); with LOX IMVI melanoma, -82.7% (active); with SK-MEL-28 melanoma it was -100% (active); in the test on SK-MEL-2 melanoma it was -97% (active).

As to `COc1cc(Nc2ccnc(NCCCNc3ccnc4cc(Cl)ccc34)n2)cc(OC)c1`, the growth was -51.1% (active) in the test on K-562 leukemia; -87.7% (active) in the test with MALME-3M melanoma; -54.6% (active) in the test with MDA-MB-231 breast; -83.3% (active) in the test on RXF 393 renal; -19.9% (active) in the test with SF-268 CNS; -75.9% (active) in the test on SF-295 CNS. Also, the growth is -98.5% (active) with SF-539 CNS; -85.6% (active) in the test with M14 melanoma; -31.9% (active) in the test on HT29 colon; -58.6% (active) in the test on SNB-75 CNS; 2.03% (active) in the test on SNB-19 CNS; -64.4% (active) in the test on U251 CNS. Moreover, the growth was 26.1% in the test with PC-3 prostate; -100% (active) in the test on SK-MEL-5 melanoma; -82.5% (active) in the test with UACC-62 melanoma; -82.5% (active) with LOX IMVI melanoma; -100% (active) in the test on SK-MEL-28 melanoma; -81.6% (active) in the test on SK-MEL-2 melanoma.

Take `O=C(Nc1cccc(Br)c1)c1cc(=O)[nH]c2ccccc12`: the growth in the test with K-562 leukemia is 55.8%; with MALME-3M melanoma, 101%; in the test with MDA-MB-231 breast it was 93.6%; with RXF 393 renal, 77.4%; in the test on SF-268 CNS it was 94.8%; with SF-295 CNS, 112%. Also, the growth in the test on SF-539 CNS is 92%; in the test with M14 melanoma it was 104%; in the test on HCT-15 colon, 92.4%; with HT29 colon, 107%; in the test with SNB-75 CNS it was 70.6%; in the test on SNB-19 CNS it was 97.9%. Also, the growth in the test on U251 CNS was 91.5%; in the test on PC-3 prostate it was 79.2%; in the test on SK-MEL-5 melanoma, 95.5%; in the test on LOX IMVI melanoma it was 89.3%; with SK-MEL-28 melanoma, 107%; with SK-MEL-2 melanoma it was 56.6%.

On to `Cc1ccc(C(=O)Nc2cccc(F)c2)cc1NC(=O)C1(c2ncnc3[nH]ccc23)CC1`, for which the growth is 6.39% (active) in the test on K-562 leukemia; 35% in the test with MALME-3M melanoma; 54.8% in the test with MDA-MB-231 breast; 91.5% in the test with RXF 393 renal; 95.2% with SF-268 CNS; 89.3% with SF-295 CNS. Also, the growth with SF-539 CNS was 73%; in the test with M14 melanoma it was 60%; in the test on HCT-15 colon, 88.8%; with HT29 colon, 52.5%; in the test on SNB-75 CNS it was 95.8%; in the test on SNB-19 CNS, 120%. Also, the growth in the test on U251 CNS is 93.6%; in the test with PC-3 prostate it was 92.2%; with SK-MEL-5 melanoma, 74.3%; with UACC-62 melanoma it was 54.5%; in the test with LOX IMVI melanoma, 42.1%; in the test with SK-MEL-28 melanoma, 83.3%. Moreover, the growth in the test with SK-MEL-2 melanoma was 14.5%.

On to `COc1ccc2c(c1)/C(=C\c1c[nH]c3ccc(OC)cc13)C(=O)N2`, for which the growth with K-562 leukemia was 11.6%; in the test on MALME-3M melanoma, 91.8%; in the test on MDA-MB-231 breast, 42.3%; in the test with RXF 393 renal, 60.5%; in the test on SF-295 CNS it was 74%; with SF-539 CNS it was 74.2%. Besides, the growth with UACC-257 melanoma is 68.1%; in the test with M14 melanoma, 29.8%; in the test with HCT-15 colon it was 31.6%; in the test with HT29 colon, 24.9%; in the test with SNB-75 CNS, 46.7%; in the test on SNB-19 CNS it was 77.3%. Moreover, the growth in the test with U251 CNS was 56.2%; in the test with PC-3 prostate it was 60.6%; in the test with SK-MEL-5 melanoma, 46.3%; in the test on UACC-62 melanoma, 39.3%; with LOX IMVI melanoma it was 35.9%; in the test on SK-MEL-28 melanoma it was 71.7%. In the test on SK-MEL-2 melanoma, the growth was 33.4%.

Turning to `COc1ccc(-c2nc3ccccn3c2-c2nnc(-c3cc(OC)c(OC)c(OC)c3)o2)cc1`, the growth is 102% in the test with K-562 leukemia; 51.5% in the test on MALME-3M melanoma; 46.9% in the test with MDA-MB-231 breast; 74.3% with RXF 393 renal; 64.9% in the test on SF-295 CNS; 52.8% in the test on SF-539 CNS. For the same compound, the growth in the test with UACC-257 melanoma is 84.2%; with M14 melanoma, 75.7%; with HCT-15 colon, 71.6%; in the test on HT29 colon, 70.4%; with SNB-75 CNS it was 59.9%; in the test with SNB-19 CNS it was 44.5%. In addition, the growth is 45.8% in the test on U251 CNS; 98.2% with PC-3 prostate; 44.7% in the test with SK-MEL-5 melanoma; 68.5% with UACC-62 melanoma; 78.1% in the test on LOX IMVI melanoma; 83.6% in the test on SK-MEL-28 melanoma. In the test on SK-MEL-2 melanoma, the growth is 92.1%.

Take `Cc1cc(N(CCCNc2ccnc3cc(Cl)ccc23)Cc2ccc3c(c2)OCO3)nc(N2CCCCC2)n1`: the growth in the test with K-562 leukemia was -45.5% (active); in the test with MALME-3M melanoma it was -81.6% (active); with MDA-MB-231 breast, -47.2% (active); in the test on RXF 393 renal, -74.5% (active); with SF-268 CNS, 3.28% (active); in the test on SF-295 CNS, -67.6% (active). In addition, the growth in the test with SF-539 CNS was -87.7% (active); in the test on M14 melanoma, -86% (active); in the test on HCT-15 colon, -78.3% (active); in the test with HT29 colon, -49.9% (active); in the test on SNB-75 CNS, -26.5% (active); with SNB-19 CNS it was 14.9%. Besides, the growth in the test with U251 CNS is -55% (active); with PC-3 prostate it was -34.6% (active); in the test on SK-MEL-5 melanoma it was -95.3% (active); with UACC-62 melanoma, -54.7% (active); in the test on LOX IMVI melanoma it was -89% (active); in the test on SK-MEL-28 melanoma, -81.9% (active). In the test on SK-MEL-2 melanoma, the growth is -67.5% (active).

The record behind these values is PubChem BioAssay (NCI).
